# Bioassay records (PubChem BioAssay)
# FMDV antiviral – blocks foot and mouth disease virus | FMDV antiviral cell-based qHTS | Potency, µM (doses to about 57.9 µM), inactives show top-dose activity change, negative = inhibition, actives largely listed as inhibitors | hit rate 1.2% among 410,000 | AID 1159524; calls by dose curve; tested in HEK293T cells; also: read-out not given here; potency is read from the fitted curve at half-maximal effect; nearly all actives have a fitted effect of over 45% in size
# VACV mCherry inh – vaccinia inhibition (mCherry reporter); Vaccinia virus mCherry reporter infection, fluorescence; Potency, µM (doses to about 36.5 µM), for inactives: top-dose activity change, negative = inhibition, usual class: inhibitors; AID 720579; hit rate 0.63% among 310,000; calls by dose curve; tested in A549 cells; also: potency is read from the fitted curve at half-maximal effect; nearly all actives have a fitted effect of over 35% in size
# Vaccinia Venus – vaccinia inhibition (Venus reporter). Vaccinia virus Venus reporter expression, fluorescence. Potency, µM (highest dose often 36.5 µM), without a hit: at the highest dose activity change, negative = inhibition, usual class: inhibitors. hit rate 0.46% among 330,000; calls by dose curve; tested in A549 cells; also: potency is read from the fitted curve at half-maximal effect; nearly all actives have a fitted effect of over 30% in size
# Sm TGR block – blocks Schistosoma mansoni thioredoxin glutathione reductase; Potency, µM (highest dose often 114 µM), without a hit: at the highest dose activity change, negative = inhibition, actives largely listed as inhibitors; AID 485364; hit rate 3% among 360,000; purified TGR, DTNB reduction, TNB absorbance 405 nm; Q962Y6; also: potency is read from the fitted curve at half-maximal effect; nearly all actives have a fitted effect of over 60% in size
#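 First, TGR (20 nM dispensed) and NADPH were mixed with compound. Second, a 15 min room-temperature incubation followed. Third, further NADPH and then DTNB were added to start the reaction. Finally, TNB absorbance was monitored kinetically.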
# HCV inhibitor – HCV inhibition; Huh7.5.1 HCVcc-Cre infection, luciferase reporter, 44 h; Potency, µM (highest dose often 41.8 µM), for the others: at the top dose activity change, negative = inhibition, usual class: inhibitors; hit rate 3.4% among 340,000; AID 651820; also: potency is read from the fitted curve at half-maximal effect
#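 Infectious HCVcc-Cre (~0.5 moi) was added to cells just after compound, with cells seeded 4 h earlier at 1,000 per well. Luciferase activity after 44 h culture reported infection; substrate was incubated 15 min at room temperature before reading.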
# HCMV antiviral – human cytomegalovirus inhibition | HFF cells, HCMV-luciferase reporter, 72 h; hits give low values | activity change, negative = inhibition, % at 57.5 µM | hit rate 4.5% among 410,000 | AID 1259415; in the data active = activity change below about -60%; inconclusive = no clear call, values can overlap the other calls; inactive = above about -39%
#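 Human foreskin fibroblasts infected with luciferase-reporter HCMV at MOI 1 PFU/cell, compounds at two doses. Luciferase measured 72 h post infection; normalized to buffer-only basal and Salinomycin (10uM) controls.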
# Starred values were filed as active, the others as inactive; i = inactive; ? = inconclusive; . = not tested or not shown; [ ] = remark or other dose. Most compounds without a hit are left out; they make up all but 9.3% or so of the library. Unless noted, calls follow the shape of the dose curve; as a rule, active = well fitted curve in the direction sought with a large enough effect; inconclusive = small, poorly fitted or top-dose-only effect, or another doubt; inactive = no such curve, though single readings can be large; an effect the other way counts as inactive or inconclusive. % is scaled to controls: 0 for no effect and ±100 for the full control effect.
SMILES,FMDV antiviral,VACV mCherry inh,Vaccinia Venus,Sm TGR block,HCV inhibitor,HCMV antiviral
CCN1CCN(S(=O)(=O)c2ccc(Cl)c(C(=O)Nc3ccccc3N3CCCC3)c2)CC1,-1%,-5%,-11%,-17%,5%,.
COc1cccc(CNC(=O)[C@@H](C)N2C(=O)N3CCc4c([nH]c5ccc(OC)cc45)C3(C)C2=O)c1 (some centres not stated),?,-10%,-9%,-15%,8.9µM*,-32
Cc1ccc(Sc2ccc(C(=O)N3CCOCC3)cc2[N+](=O)[O-])cc1,-22%,.,.,-5%,-14%,-75*
CSc1cccc(CNC(=O)C2CCC(=O)N(CCc3ccccc3)C2)c1 (configuration not stated),57%,-21%,-20%,.,.,0
Cc1ccccc1CN1CCN(CC(=O)NCc2ccco2)C1=O,-7%,.,?,40µM*,2%,-13
N#Cc1cc2c(nc1S(=O)(=O)Cc1ccccc1)CCCC2,12%,-8%,-13%,1%,13%,-63*
O=C(CSc1ccc2c(c1)OCCO2)NCc1ccco1,25%,-15%,-1%,20µM*,6%,44
COC(=O)C1=CN(CCCN2CCCC2=O)C=C(C(=O)OC)C1c1ccccc1C(F)(F)F,-20%,.,-13%,0%,-9%,-65*
CC(Cl)(Cl)/C(=N/P(=S)(N1CCOCC1)N1CCOCC1)N1CCOCC1,-13%,.,.,-1%,14%,58
Cc1cccc(C)c1NC(=O)CSc1ncc2c(n1)-c1ccc(Cl)cc1N(Cc1ccccc1)S2(=O)=O,-11%,-10%[7.34 µM],-7%[7.34 µM],5%,.,-99*
CCN(CC)Cc1c(C(=O)N/N=C/c2ccco2)nnn1-c1nonc1N,2%,.,.,-19%,11%,9
O=C(CN1CCN(CC(=O)c2ccc(F)cc2)CC1)Nc1ccccc1Cl,16%,.,4%,14µM*,1%,-27
CC(=O)c1cccc(CN2CCC(C(=O)Nc3ccc(Oc4cccnc4)cc3)CC2)c1,?,?,-30%,-16%,?,?
O=c1c(-c2ccco2)[n+]([O-])c2ccccc2n1OCc1ccccc1,-15%,?,-10%,10µM*,-22%,-17
Cc1cccc(Nc2nnc(SCC(=O)NCc3cccs3)s2)c1C,12%,-16%,-3%,-9%,-2%,6
Cc1ccc(-c2nc3ccccn3c2Nc2ccccc2C)o1,.,i,-18%,.,.,.
Cc1ccc2[nH]c3c(c2c1)CN(C(=O)CN1CCCc2ccccc21)CC3,16%,-12%,-15%,32µM*,?,9
COc1ccc(NC(=O)N(C)[C@H]2C[C@H]3c4[nH]c5ccc(-c6ccc7c(c6)OCO7)cc5c4CCN3C[C@H]2[C@H](C)O)cc1,-30%,?,?,.,.,-1
CCOc1ccc(N=CC2=C(O)CC(c3ccco3)CC2=O)cc1 (configuration not stated),1%,-4%,-14%,-12%,23%,13
CCCOC(=O)c1cccc(Nc2nc(-c3cccnc3)nc3ccccc23)c1,25µM*,?,?,5%,?,134
O=C(COc1ccccc1)Nc1c2c(nn1-c1ccccc1)CS(=O)(=O)C2,-10%,.,.,-3%,-1%,0
O=C(Nc1ccc(S(=O)(=O)C(F)F)cc1)c1ccc2c(=O)n3c(nc2c1)CCC3,?,-8%,-13%,-3%,?,-32
O=C(Nc1ccccc1)C(c1ccccc1)C1CCCC1 (configuration not stated),0%,i,-12%,?,10%,10
O=C(NC1CCN(C(=O)N2c3ccccc3Sc3ccccc32)CC1)c1ccccc1F,?,-13%,-14%,16%,?,?
CSC1=NC(C)(C)C=C(/C=C/c2c(Cl)cccc2Cl)N1,-7%,-13%,-20%,16µM*,-27%,20
